# From the supplement of paper PMC8728848
# The full list was thinned out, with the strongest signals kept by preference.
# B1: Gal 10 (Homo sapiens), Q05315 (protein)
# chain: MSLLPVPYTEAASLSTGSTVTIKGRPLVCFLNEPYLQVDFHTEMKEESDIVFHFQVCFGRRVVMNSREYGAWKQQVESKNMPFQDGQEFELSISVLPDKYQVMVNGQSSYTFDHRIKPEAVKMVQVWRDISLTKFNVSYLKR
# Legend:
# Experiment in all cases: glycan array binding signal (z-score within array); higher = stronger binding
# Details in all cases: glycan notation: IUPAC condensed, linker removed
# [1] = target: Fuc(a1-2)Gal(b1-3)[Fuc(a1-4)]GlcNAc(b1-2)Man(a1-3)[Fuc(a1-2)Gal(b1-3)[Fuc(a1-4)]GlcNAc(b1-2)Man(a1-3)]Man(b1-4)GlcNAc(b1-4)GlcNAc
# How it was run: (§1)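 From the Consortium for Functional Glycomics database, 3228 arrays were curated, keeping only those whose protein sequence was available. Binding is given as a within-array Z-score averaged across arrays sharing a protein sequence and across linkers. Negative Z-scores can be read as non-binding.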
# [2] = target: Fuc(a1-2)Gal(b1-3)[Fuc(a1-4)]GlcNAc(b1-2)Man(a1-6)[Fuc(a1-2)Gal(b1-3)[Fuc(a1-4)]GlcNAc(b1-2)Man(a1-3)]Man(b1-4)GlcNAc(b1-4)[Fuc(a1-6)]GlcNAc
# How it was run: as §1
# [3] = target: Fuc(a1-2)Gal(b1-4)GlcNAc(b1-3)Gal(b1-4)GlcNAc(b1-3)Gal(b1-4)GlcNAc
# How it was run: as §1
# [4] = target: Fuc(a1-2)Gal(b1-4)[Fuc(a1-3)]GlcNAc(b1-2)Man(a1-3)[Fuc(a1-2)Gal(b1-4)[Fuc(a1-3)]GlcNAc(b1-2)Man(a1-6)]Man(b1-4)GlcNAc(b1-4)[Fuc(a1-6)]GlcNAc
# How it was run: as §1
# [5] = target: Fuc(a1-2)Gal(b1-4)[Fuc(a1-3)]GlcNAc(b1-3)Gal(b1-4)[Fuc(a1-3)]GlcNAc
# How it was run: as §1
# [6] = target: Fuc(a1-2)Gal(b1-4)[Fuc(a1-3)]GlcNAc(b1-3)GalNAc
# How it was run: as §1
# [7] = target: Fuc(a1-2)Gal6S(b1-3)GlcNAc6S
# How it was run: as §1
# [8] = target: Fuc(a1-2)[Gal(a1-3)]Gal(b1-4)GlcNAc(b1-3)GalNAc
# How it was run: as §1
# [9] = target: Fuc(a1-2)[Gal(a1-3)]Gal(b1-4)GlcNAc(b1-6)GalNAc
# How it was run: as §1
# [10] = target: Fuc(a1-2)[GalNAc(a1-3)]Gal(b1-3)GlcNAc(b1-3)GalNAc
# How it was run: as §1
# [11] = target: Fuc(a1-2)[GalNAc(a1-3)]Gal(b1-4)GlcNAc(b1-3)Gal(b1-4)GlcNAc
# How it was run: as §1
# [12] = target: Fuc(a1-2)[GalNAc(a1-3)]Gal(b1-4)GlcNAc(b1-3)[Fuc(a1-2)[GalNAc(a1-3)]Gal(b1-4)GlcNAc(b1-6)]GalNAc
# How it was run: as §1
# Fuc(b1-3)GlcNAc = target: Fuc(b1-3)GlcNAc
# How it was run: as §1
# Gal(a1-3)Gal(b1-3)GlcNAc = target: Gal(a1-3)Gal(b1-3)GlcNAc
# How it was run: as §1
# [13] = target: Gal(a1-3)Gal(b1-3)[Fuc(a1-4)]GlcNAc(b1-2)Man(a1-3)[Gal(a1-3)Gal(b1-3)[Fuc(a1-4)]GlcNAc(b1-2)Man(a1-6)]Man(b1-4)GlcNAc(b1-4)GlcNAc
# How it was run: as §1
# Gal(a1-3)Gal(b1-4)GlcNAc = target: Gal(a1-3)Gal(b1-4)GlcNAc
# How it was run: as §1
# [14] = target: Gal(a1-4)Gal(b1-4)GlcNAc(b1-3)Gal(b1-4)Glc
# How it was run: as §1
# [15] = target: Gal(b1-3)Gal(b1-4)GlcNAc(b1-2)Man(a1-3)[Gal(b1-3)Gal(b1-4)GlcNAc(b1-2)Man(a1-6)]Man(b1-4)GlcNAc(b1-4)GlcNAc
# How it was run: as §1
# Gal(b1-3)GalNAc = target: Gal(b1-3)GalNAc
# How it was run: as §1
# [16] = target: Gal(b1-3)GalNAc(b1-3)Gal(a1-4)Gal(b1-4)Glc
# How it was run: as §1
# Gal(b1-4)Glc6S = target: Gal(b1-4)Glc6S
# How it was run: as §1
# [17] = target: Gal(b1-4)GlcNAc(b1-2)[Gal(b1-4)GlcNAc(b1-4)]Man(a1-3)[GlcNAc(b1-4)][Gal(b1-4)GlcNAc(b1-2)Man(a1-6)]Man(b1-4)GlcNAc(b1-4)GlcNAc
# How it was run: as §1
# [18] = target: Gal(b1-4)GlcNAc(b1-3)Gal(b1-4)GlcNAc(b1-2)[Gal(b1-4)GlcNAc(b1-3)Gal(b1-4)GlcNAc(b1-6)]Man(a1-6)[Gal(b1-4)GlcNAc(b1-3)Gal(b1-4)GlcNAc(b1-2)Man(a1-3)]Man(b1-4)GlcNAc(b1-4)[Fuc(a1-6)]GlcNAc
# How it was run: as §1
# [19] = target: Gal(b1-4)GlcNAc(b1-3)Gal(b1-4)GlcNAc(b1-3)Gal(b1-4)GlcNAc(b1-2)[Gal(b1-4)GlcNAc(b1-3)Gal(b1-4)GlcNAc(b1-3)Gal(b1-4)GlcNAc(b1-6)]Man(a1-6)[Gal(b1-4)GlcNAc(b1-3)Gal(b1-4)GlcNAc(b1-3)Gal(b1-4)GlcNAc(b1-2)Man(a1-3)]Man(b1-4)GlcNAc(b1-4)[Fuc(a1-6)]GlcNAc
# How it was run: as §1
# [20] = target: Gal(b1-4)GlcNAc(b1-3)Gal(b1-4)GlcNAc(b1-3)Gal(b1-4)GlcNAc(b1-3)Gal(b1-4)GlcNAc(b1-3)Gal(b1-4)GlcNAc(b1-2)Man(a1-3)[Gal(b1-4)GlcNAc(b1-3)Gal(b1-4)GlcNAc(b1-3)Gal(b1-4)GlcNAc(b1-3)Gal(b1-4)GlcNAc(b1-3)Gal(b1-4)GlcNAc(b1-2)Man(a1-6)]Man(b1-4)GlcNAc(b1-4)GlcNAc
# How it was run: as §1
# [21] = target: Gal(b1-4)GlcNAc(b1-3)Gal(b1-4)GlcNAc(b1-6)[Gal(b1-3)]GalNAc
# How it was run: as §1
# Gal3S(b1-3)GalNAc = target: Gal3S(b1-3)GalNAc
# How it was run: as §1
# Gal3S(b1-4)Glc6S = target: Gal3S(b1-4)Glc6S
# How it was run: as §1
# [22] = target: Gal3S(b1-4)[Fuc(a1-3)]GlcNAc
# How it was run: as §1
# Gal4S(b1-4)GlcNAc = target: Gal4S(b1-4)GlcNAc
# How it was run: as §1
binder,measurement,setting,value
B1,glycan array binding signal (z-score),[1],0.078
same,glycan array binding signal (z-score),[2],0.81
same,glycan array binding signal (z-score),[3],-0.692
same,glycan array binding signal (z-score),[4],-0.642
same,glycan array binding signal (z-score),[5],-1.35
same,glycan array binding signal (z-score),[6],2.13
same,glycan array binding signal (z-score),[7],0.571
same,glycan array binding signal (z-score),[8],-0.339
same,glycan array binding signal (z-score),[9],1.28
same,glycan array binding signal (z-score),[10],0.64
same,glycan array binding signal (z-score),[11],-0.116
same,glycan array binding signal (z-score),[12],3.88
same,glycan array binding signal (z-score),Fuc(b1-3)GlcNAc,0.585
same,glycan array binding signal (z-score),Gal(a1-3)Gal(b1-3)GlcNAc,-0.317
same,glycan array binding signal (z-score),[13],0.703
same,glycan array binding signal (z-score),Gal(a1-3)Gal(b1-4)GlcNAc,0.105
same,glycan array binding signal (z-score),[14],-0.109
same,glycan array binding signal (z-score),[15],-0.754
same,glycan array binding signal (z-score),Gal(b1-3)GalNAc,0.117
same,glycan array binding signal (z-score),[16],-0.196
same,glycan array binding signal (z-score),Gal(b1-4)Glc6S,-0.347
same,glycan array binding signal (z-score),[17],-0.708
same,glycan array binding signal (z-score),[18],2.23
same,glycan array binding signal (z-score),[19],5.64
same,glycan array binding signal (z-score),[20],3.23
same,glycan array binding signal (z-score),[21],3.3
same,glycan array binding signal (z-score),Gal3S(b1-3)GalNAc,-0.157
same,glycan array binding signal (z-score),Gal3S(b1-4)Glc6S,0.08
same,glycan array binding signal (z-score),[22],-0.495
same,glycan array binding signal (z-score),Gal4S(b1-4)GlcNAc,-0.269
